Compound activity from PubChem.
Shown are actives, neighbours in structure and some others; about 6.3% of the full set was active somewhere.
A340 absorber: compound light absorbance at 340 nm, profiling panel, artefact control, biochemical, MLSMR library, data from PS, PMK, MK assays. compound absorbance at 340 nm, fold over control. fold change at 10 µM. 65,000 tested, under 10 active. AID 708, 2007;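 active = at 10 µM dose, initial 340 nm absorbance at least 2 fold that of control wells; inactive = change under 2 fold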;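 also: initial absorbance extrapolated from kinetic A340 decline of NADH oxidation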
Fluor 339 460: intrinsic fluorescence of library compounds, ex339/em460 – biochemical, MLSMR library, data from DPM-DC assay, artefact control, profiling panel; compound autofluorescence, ex339/em460 nm, NADH buffer; hits give high values; 1 = no-compound wells, NADH background; fluorescence fold increase at 10 µM; AID 709, 2007; 65,000 compounds, 5.5% hits;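 active = at 10 µM, mean starting fluorescence two-fold or more over control wells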;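 also: signal is the first read of a kinetic run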
MK inhibit: S. pneumoniae MK inhibitors, primary screen, biochemical, PK/LDH-coupled NADH absorbance; 65,000 compounds, 0.48% hits; AID 555, 2006; mevalonate kinase [Streptococcus pneumoniae D39]; inhibition, % at 10 µM; purified MK, PK/LDH-coupled NADH absorbance 340 nm;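 active = ranked among the strongest by inhibition in the single 10 µM screen, a fixed top-ranked set picked for dose follow-up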
Spn PMK inh: S. pneumoniae PMK inhibitors, primary screen, biochemical, mevalonate pathway, pilot trial included | phosphomevalonate kinase (Streptococcus pneumoniae D39) | purified PMK, PK/LDH-coupled NADH absorbance 340 nm | inhibition, % at 10 µM | 65,000 compounds, 0.49% hits | AID 539, 2006;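 active = top-ranked compounds by inhibition in the single 10 µM screen, taking a fixed number of the strongest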;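 also: 0% = full reaction with DMSO carrier and 100% = background rate without enzyme reaction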
NADH coupling: inhibitors of PK/LDH coupling enzymes, profiling panel, artefact control, biochemical, MLSMR library; coupled PK/LDH NADH assays, four targets; IC50, µM (highest dose often 10 µM), for the others: top-dose inhibition; 65,000 compounds, 0.02% hits; AID 774, 2007;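 active = single-dose screening hits from any of four coupled enzyme assays that gave an IC50 when retested across doses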;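 also: the DPM-DC format reads NADH fluorescence rather than 340 nm absorbance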
DPM-DC inhibit: S. pneumoniae DPM-DC inhibitors, primary screen, biochemical, PK/LDH-coupled NADH fluorescence | diphosphomevalonate decarboxylase (Streptococcus pneumoniae D39) | purified DPM-DC | calls only at 10 µM | 65,000 compounds, 0.49% hits | AID 556, 2006;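 active = the 320 compounds with the highest percent inhibition in the single-dose primary screen, excluding strongly autofluorescent ones, cut at about 32% in these data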;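 also: kinetic rate of NADH fluorescence loss reporting ADP formed by the decarboxylase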
An asterisk follows results filed as active; i = inactive; . = no result given; + = active, no number.

SMILES	A340 absorber	Fluor 339 460	MK inhibit	Spn PMK inh	NADH coupling	DPM-DC inhibit
CCc1cc2c(-c3ccccc3)cc(=O)oc2c(CN2CCOCC2)c1O	1.1	2.5*	14	4	6%	i
COc1ccc(-n2c(C)cc(C(=O)CSc3nnc(-c4ccoc4C)n3C)c2C)cc1	1	1	0	17	6%	i
O=C(Nc1ccon1)c1cc(-c2ccccc2)nc2ccccc12	1	1.2	10	10	3%	i
c1nc(N2CCNCC2)c2sc3nc(N4CCOCC4)c4c(c3c2n1)CCC4	1.1	2.1*	4	0	2%	.
CCN(CC)c1ccc(C2C(C(=O)OCCOC(C)C)=C(C)NC3=C2C(=O)CCC3)cc1 (configuration not stated)	1.1	1.4	0	0	4%	i
CC(=O)c1cc2c(cc1NC(=O)CCCC(=O)O)OCO2	1	1.5	5	6	4%	i
COc1ccccc1N1CCN(c2nc(N)c(C#N)c(CC#N)c2C#N)CC1	1.1	1.1	7	4	7%	i
CCOC(=O)N1CCN(C(=O)c2ccc3c(c2)N(CC)CCS3)CC1	1	2*	11	10	11%	.
COc1ncnc2c1oc1nc(C(C)C)c3c(c12)CC(C)(C)OC3	1.1	1.1	2	5	2%	i
O=C(O)c1ccccc1NS(=O)(=O)c1ccc2c3c(cccc13)C(=O)N2	1	1.1	13	8	7%	i
Cc1cc(NS(=O)(=O)c2ccc(NC(=O)C(C)Oc3ccc4c(C)cc(=O)oc4c3)cc2)no1 (configuration not stated)	1.1	2*	9	6	10%	i
COc1ccc(C2C=C(c3ccc(C)cc3)Nc3ncnn32)cc1 (configuration not stated)	1.1	2.4*	2	7	5%	.
C=CCNC(=O)C1CC(=O)N(c2ccc(OCC(=O)Nc3ccccc3)cc2)C1 (configuration not stated)	1	1	1	10	7%	i
CCOC(=O)Nc1cc2c(C)cc(=O)oc2cc1C	1	3.6*	7	9	15%	i
O=C(NCc1n[nH]c(=S)n1-c1ccccc1)c1ccco1	1	1.1	41*	9	17%	i
Cc1cc(=O)[nH]c(/N=C(\N)Nc2cccc3ccccc23)n1	1	1.1	9	19	22%	+
O=C(NCc1ccccc1Cl)c1cnn2cccnc12	1.1	2.2*	8	9	10%	i
CCOc1ccc(OCC)c(NC(=O)CN2CCN(c3cccc(C)c3)C(C)C2)c1 (configuration not stated)	1	1	42*	3	15%	i
O=C(O)[C@@H](c1ccccc1)N1Cc2ccccc2C1=O	1.1	1.1	72*	7	27%	i
COc1ccc(S(=O)(=O)N2CC3C4C=CC(C4)C3C2)cc1 (configuration not stated)	1	1.1	0	16	5%	i
COc1ccc(C)cc1-n1nnnc1SCc1cc(=O)n2cc(C)ccc2n1	1.1	2.1*	0	12	11%	i
Cc1cc(N2CCN(C(=O)c3ccco3)CC2)n2nc(C)c(-c3ccccc3)c2n1	1.1	1.4	11	11	7%	i
Cc1cc(Nc2ccc(F)c(Cl)c2)n2nc(C)nc2n1	1.1	1.1	12	8	7%	i
CCCC1C2CN(C(C)C)CC=C2C(C#N)=C(N)C1(C#N)C#N (configuration not stated)	1	4*	8	6	13%	i
CC(=O)OCC(=O)c1ccc2ccn(C(C)=O)c2c1	1	3.4*	0	16	2%	.
SMILES	A340 absorber	Fluor 339 460	MK inhibit	Spn PMK inh	NADH coupling	DPM-DC inhibit
CCn1c2ccccc2c2cc(CN3CCN(C(=O)c4ccco4)CC3)ccc21	1	1.1	54*	30*	28%	i
CN(C1CCCCC1)S(=O)(=O)c1ccc(NC(=O)C2CCCCC2C(=O)O)cc1 (configuration not stated)	1	1.1	10	1	7%	i
COc1ccccc1N1C(=O)c2ccccc2NC1c1ccncc1 (configuration not stated)	1	2.1*	12	0	3%	.
O=C(O)c1ccc(S(=O)(=O)NC2CCCc3ccccc32)cc1 (configuration not stated)	1	1.1	0	17	6%	i
COc1cc(C(=O)OCC(=O)c2cc(C)n(C)c2C)cc(NC(=O)c2ccco2)c1OC	1.1	2.9*	0	10	11%	i
COCCN1Cc2cccc(C(=O)Nc3ccc(S(=O)(=O)N4CCCCCC4)cc3)c2C1=O	0.99	1.4	9	22	11%	i
O=C(CSc1nc2ccccc2[nH]1)N1CCN(c2ccc(F)cc2)CC1	1	1.1	11	5	5%	i
O=C(COc1ccccc1)Nc1nnc(-c2ccc(Cl)s2)o1	1.1	2.1*	7	12	10%	.
CCOc1ccc2nc(NCCNC(=O)CC)c(C#N)cc2c1	1	3.8*	9	17	13%	.
CC(=O)N1C2CCCCC2S[C@H]2CCCCC21 (some centres not stated)	0.98	1	5	0	2%	i
COC(=O)C1=C(N)Oc2cc(C)n(Cc3cccnc3)c(=O)c2C1c1cccc(OC)c1OC (configuration not stated)	1	1.1	12	15	9%	i
Cc1nn(-c2ccccc2)c(Cl)c1C(=O)Nc1nnc(C2CCCC2)s1	1	1.1	0	14	5%	i
Cc1cc(-c2cccnc2)c(C#N)c(SCC#N)n1	1	1.1	1	3	2%	i
Brc1ccccc1-c1nnc(-c2cccnc2)o1	1	1.1	0	0	0%	i
Cc1oc2nc(SCC(=O)N3CCCCC3)nc(N)c2c1C	1	1.1	9	0	3%	i
COc1cc(C2Nc3ccccc3C(=O)N2c2ccccc2OC)ccc1O (configuration not stated)	1	5.1*	2	12	7%	.
Cc1ccc2[nH]c3c(c2c1)CCC3=O	1	3.7*	7	9	8%	.
Cc1cccn2c(=O)c(C=Nc3ccccc3)c(NCCO)nc12	1.1	2.4*	5	11	11%	i
CCOc1ccc(NC(=O)c2oc3ccccc3c2NC(=O)C2CC2)cc1	1.1	2.6*	0	15	5%	i
